Screening data from PubChem.
Compounds with a hit are over-represented: about 6.1% of the library has one in this group of screens.
ERG-DNA inh = inhibitors of human ERG Ets domain-DNA interaction. P11308. fluorescence polarization, His-ERG Ets domain / labelled DNA. Potency, µM (highest dose often 76.9 µM), usual class: inhibitors. 370,000 tested, 0.028% active. AID 624246; active = well fitted inhibition curve with a large enough effect in the polarisation, with a control signal flat; inconclusive = small, poorly fitted or top-dose-only effect, or effect the other way, or a change in a side signal; inactive = no such curve, though single readings can be large or run the other way; the % refers to the polarisation;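 also: polarization taken with two DNA probes labelled with fluorescein and Texas red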
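His-tagged ERG Ets domain (1 uM in the protein solution; 300mM KCl, 50mM Tris-HCl, 1mM EDTA, 1mM DTT, pH 7.5) received compound, then a probe mix of 5 nM fluorescein-DNA and 100nM Texas-615-DNA. Fluorescence polarization was read for both dyes.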
D3 antag = antagonists of human D3 dopamine receptor; P35462; AID 652054; 360,000 tested, 2.5% active; D3R cells, DiscoveRx beta-arrestin luminescence, antagonist mode; stronger effect = lower value; max response, negative = inhibition, %; in the data active = max response below about -50%; inconclusive = no clear call, values can overlap the other calls
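Cells plated overnight at 1500 cells/well, then exposed to library compounds with dopamine controls for 90 minutes at 37 degrees C. DiscoveRx reagent added for 30–60 minutes at room temperature; luminescence read, quantitative HTS format.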
D1 antag = antagonists of human D1 dopamine receptor. P21728. HEK293 TREx D1 cells, calcium flux, dopamine EC80; stronger effect = lower value. activity change, negative = inhibition, % at 10 µM. 360,000 tested, 3.2% active; in the data active = activity change below about -30%
Target sequence (P21728 whole entry, looked up): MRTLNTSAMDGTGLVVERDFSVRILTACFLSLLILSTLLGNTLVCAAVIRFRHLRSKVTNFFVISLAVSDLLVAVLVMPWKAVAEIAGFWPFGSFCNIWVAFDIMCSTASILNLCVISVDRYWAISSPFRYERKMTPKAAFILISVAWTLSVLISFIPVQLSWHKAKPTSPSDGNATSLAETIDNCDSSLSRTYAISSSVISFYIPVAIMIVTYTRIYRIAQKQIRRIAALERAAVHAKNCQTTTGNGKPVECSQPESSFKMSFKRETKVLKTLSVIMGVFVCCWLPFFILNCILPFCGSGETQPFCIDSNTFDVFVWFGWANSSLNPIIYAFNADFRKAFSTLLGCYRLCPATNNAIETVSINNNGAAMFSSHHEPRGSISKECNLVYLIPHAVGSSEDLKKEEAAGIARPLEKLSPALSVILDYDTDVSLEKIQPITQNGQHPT
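Tetracycline-induced HEK293 T-REx cells with force-coupled D1 receptor were loaded with a no-wash calcium dye. Compound was added after a 10 s baseline and read kinetically for 180 s; EC80 dopamine was then added and calcium flux followed another 180 s.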
DRD3 agonist = agonists of human D3 dopamine receptor | P35462 | D3R DiscoveRx beta-arrestin cells, luminescence, 90 min | max activation, % | 410,000 tested, 0.58% active | AID 652048; in the data active = max activation above about 30%
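Agonist mode: compounds and dopamine controls were applied to plated cells for 90 min at 37 degrees C after an overnight attachment at 1500 cells/well. Luminescent read-out followed 30 - 60 minutes at room temperature with DiscoveRx detection reagent.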
D1 potentiator = potentiators of human D1 dopamine receptor; HEK293 TREx D1 cells, calcium flux, dopamine EC20 potentiation; potentiation, % at 10 µM; 360,000 tested, 0.036% active; AID 504651; in the data active = potentiation above about 30%
D1 agonist = activates the human D1 dopamine receptor; activation, % at 2 µM; 360,000 tested, 1% active; AID 504660; HEK293 T-REx D1 cells, calcium flux, agonist mode; in the data active = activation above about 30%
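Tetracycline-induced HEK293 TREx D1 cells, force-coupled to calcium signalling, were dye-loaded with a no-wash calcium kit. Compound was pin-added after a 10 s baseline. Fluorescence was read kinetically at 1 cycle/s for 180 s, with calcium rises flagged as agonism.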
Each line names hits and unclear results; the compound was inactive in the other large screens; ! = a repeat was not active.

Cc1cccc(NC(=O)c2c(Br)sc3c2CCCC3)c1	none (no result: D3 antag)
CC(C)CCn1c(=O)c2sccc2n2c(CCCC(=O)N3CCC(N4CCCCC4)CC3)nnc12	D1 antag -45
O=C(O)Cc1ccc(Nc2cnn(C34CC5CC(CC(CC(=O)O)(C5)C3)C4)c(=O)c2Cl)cc1	none
S=C1NC2(CCCC2)N=C1c1ccccc1	none
O=S(=O)(NCc1ccc(C(F)(F)F)cc1)c1ccc(-n2cnnn2)cc1	D1 antag -39
Cn1c(N)c(C(=O)COC(=O)c2cccc(S(=O)(=O)N3CCCCC3)c2)c(=O)n(C)c1=O	none
Cc1ccc2[nH]c3c(c2c1)CCCC3=O	none
CC1CCN(CC(=O)Nc2ccc(S(=O)(=O)N3CCC(C)CC3)cc2)CC1	none
CC(C)c1ccc(NC(=O)C2(C)Cc3c(-c4ccc(C(N)=O)cc4)ccnc3O2)cc1 (stereo unspecified)	D3 antag -54 (no result: ERG-DNA inh, D1 antag, D1 potentiator, D1 agonist)
C=CCNC(=O)c1ccc2c3n(nc2c1)-c1ccccc1CO3	none
Cc1ccc(-c2noc(CCC(=O)Nc3ccc(C)cn3)n2)cc1	D3 antag -73.0
CCOC(=O)CNS(=O)(=O)c1ccc(S(=O)(=O)N2CCCC2)cc1	D1 antag -103 (no result: ERG-DNA inh)
CC(C)NCC(O)Cn1c2c(c3ccccc31)CCc1c-2cnn1-c1ccccc1 (stereo unspecified)	none
COc1ccc(Cn2c(-c3ccccc3)nc3c(c(=O)c4ccccc4n3C)c2=O)cc1	D1 potentiator 40.4
CC(/C=N\NC(=O)c1ccc2c(c1)OCO2)c1ccccc1 (stereo unspecified)	none
Cc1ccc(-c2nc(CS(=O)(=O)CC(=O)NC3CC3)c(C)o2)cc1	none
COc1ccc(CN2CC(C(=O)NCCc3ccccc3)CC2=O)cc1 (stereo unspecified)	none
Cc1ccc2c(c1)c1nc3ccccc3nc1n2C	none
CCC1(c2ccccc2)NC(=O)N(CC(=O)N2CCc3ccccc32)C1=O (stereo unspecified)	none (no result: D1 antag, D1 potentiator, D1 agonist)
CN(C)CC/C=C1/c2ccccc2Sc2c(O)cc(Cl)cc21	D3 antag inconclusive, D1 antag -94, D1 agonist 44
CCOC(=O)c1cc(CC)sc1/N=C/C1C(=O)CC(C)(C)CC1=O	D1 antag -49
Cc1ccc(C(=O)NCC(c2ccco2)N2CCCCC2)s1 (stereo unspecified)	D3 antag inconclusive
CCOC(=O)CCCNC(=O)c1cncc(Br)c1	DRD3 agonist 31
COCCN1CCN(Cc2cn(C)nc2-c2cccc(Cl)c2)CC1	none
COCC(C)NC(=O)CSc1nc2cc(S(=O)(=O)N3CCCCC3)ccc2o1 (stereo unspecified)	D1 antag -47
COc1cc(-c2noc(-c3nnn(-c4ccc(Cl)cc4)c3C)n2)cc(OC)c1OC	D1 antag -33.2 (no result: D3 antag)
CC1CCN(CC(C)OC(=O)c2ccc3c(c2)OCCO3)CC1 (stereo unspecified)	D3 antag -75
CC1=C(C(=O)OCC(C)C)C(c2ccc(F)cc2)NC(=O)N1 (stereo unspecified)	none (no result: ERG-DNA inh)
Cc1ccc(CNC(=O)CSCc2ccc(F)cc2)cc1	ERG-DNA inh inconclusive, D1 antag -36!
O=C(Nc1ccccc1F)c1csc(COCCO)n1	D3 antag -134 (no result: ERG-DNA inh, D1 antag, D1 potentiator, D1 agonist)
CCN(CC(=O)NCc1ccc(F)cc1)CC(=O)Nc1ccccc1-c1ccccc1	none
CCCCCCCCNC(C)C(O)c1ccc(SC(C)C)cc1 (stereo unspecified)	D3 antag inconclusive, D1 agonist 50.3
Cc1[nH]oc(=O)c1N=Nc1ccc2[nH]c(=O)[nH]c2c1	D3 antag -65.9 (no result: D1 antag, D1 potentiator, D1 agonist)
CC(=O)c1ccc(NC(=O)C2=CC(c3ccc(C)cc3)=NS(=O)(=O)N2C)cc1	D1 antag -46 (no result: D3 antag)
COCCn1c(SCC(=O)Nc2cccc(C)n2)nnc1-c1ccco1	none
Cc1cc(C)c(S(=O)(=O)N2CCN(C(=O)c3cccs3)CC2)c(C)c1	none
